Source: PubChem
Rows were chosen to be rich in hits. Some 7.9% of all compounds tested hit in one or more screens of this group.
Marburg entry inh = qHTS for inhibitors of binding or entry into cells for Marburg Virus | Potency, µM (highest dose often 37.8 µM), inactives show at the top dose activity change, negative = inhibition, usual class: inhibitors | AID 540276, 2011 | 1.8% of 300,000 active | Marburg virus pseudotyped entry inhibition, cell reporter; calls by dose curve; tested in HEK293 cells; also: potency is read from the fitted curve at half-maximal effect
HCV inhibitor = qHTS Assay for Inhibitors of Hepatitis C Virus (HCV); Potency, µM (series often up to 41.8 µM), for the others: top-dose activity change, negative = inhibition, most hits filed as inhibitors; Huh7.5.1 HCVcc-Cre infection, luciferase reporter, 44 h; 3.4% of 340,000 active; AID 651820, 2012; active = well fitted inhibition curve with a large enough effect; inconclusive = small, poorly fitted or top-dose-only effect, or another doubt; inactive = no such curve, though single readings can be large or run the other way; also: potency is read from the fitted curve at half-maximal effect
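After 44 h co-culture of compound, cells and HCVcc-Cre (~0.5 moi), substrate is added for 15 min at room temperature and luciferase measured over 15 sec. Cells were seeded at 1,000/well and pre-cultured 4 h.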
HCMV antiviral = qHTS Assay for inhibitors of the human cytomegalovirus (HCMV); AID 1259415, 2018; HFF cells, HCMV-luciferase reporter, 72 h; active compounds read low; 4.5% of 410,000 active; activity change, negative = inhibition, % at 57.5 µM; in the data active = activity change below about -60%; inconclusive = no clear call, values can overlap the other calls; inactive = above about -39%
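Cell-based, HFFs, 1000 cells/well, 16 h 37C; cpds in DMSO + HCMV-luc, MOI 1 PFU/cell; 72 h 37C; OneGlo luminescence after 5 min RT; norm. to buffer vs Salinomycin 10uM.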
LASV entry inh = qHTS for Inhibitors of binding or entry into cells for Lassa Virus | 1.2% of 300,000 active | Potency, µM (series often up to 37.9 µM), inactives show top-dose activity change, negative = inhibition, actives largely listed as inhibitors | AID 540256, 2011 | Lassa virus pseudotype entry inhibition, cell reporter; calls by dose curve; tested in HEK293 cells; also: potency is read from the fitted curve at half-maximal effect; nearly all actives have a fitted effect of over 50% in size
FMDV inh = High Throughput Screening for Foot and Mouth Disease Virus Antivirals; FMDV antiviral cell-based qHTS; Potency, µM (highest dose often 57.9 µM), for the others: top-dose activity change, negative = inhibition, most hits filed as inhibitors; 1.2% of 410,000 active; AID 1159524, 2015; calls by dose curve; tested in HEK293T cells; also: read-out not given here; potency is read from the fitted curve at half-maximal effect; nearly all actives have a fitted effect of over 45% in size
An asterisk follows results filed as active; u = inconclusive; x = no result given; [ ] = remark or other dose. % is scaled to controls: 0 for no effect and ±100 for the full control effect.

SMILES | Marburg entry inh | HCV inhibitor | HCMV antiviral | LASV entry inh | FMDV inh
Cc1cc(Nc2cccc(Cl)c2)nc2ccc(NC(=O)c3cncc(Br)c3)cc12 | x | x | -100* | -21%[46.1 µM] | -13%
N/C(=N\OC(=O)Cc1ccccc1[N+](=O)[O-])c1ccncc1 | u | 5% | -61* | 20% | -6%
Cn1cnc(CCNC(=O)[C@@H]2[C@@H](CO)[C@@H]3Cn4c(cccc4=O)[C@H]2N3C(=O)Nc2ccccc2)c1 | x | x | -6 | x | x
Cc1ccc(CNC(=O)c2cnn(-c3cccc(C)c3)c2C2CCN(C(=O)OC(C)(C)C)CC2)cc1 | x | x | 0 | u | u
COc1ccc2cc(CN(CC3CCCO3)C(=S)Nc3ccccc3)c(=O)[nH]c2c1 (configuration not stated) | u | u | -73* | u | 0%
O=C(NCCC1CCCCN1S(=O)(=O)c1ccccc1)C(=O)NCc1ccc(F)cc1 (configuration not stated) | -17%[46.1 µM] | u | -20 | -9% | 0%
COc1ccc(F)c(CN2CCOc3ccc(CN4CCC(O)(c5cccnc5)CC4)cc3C2)c1 | x | x | x | x | -14%
COc1ccc(C(=O)Nn2c(SCC(=O)NCc3ccccc3)nc3ccccc3c2=O)cc1 | u | -3% | u | u | u
O=S1(=O)c2ccc(Br)cc2N2CC[C@H](C2)N1Cc1ccc(Cl)cc1 | x | u | -14 | x | 1%
O=C1OC(N2C(=O)CC[C@H]2C(=O)Nc2ccc(Br)cc2F)c2ccccc21 (some centres not stated) | x | 4% | 0 | x | -23%
O=C(CN1C(=O)COc2ccccc21)NCCN1CCCC1 | x | 15% | 0 | x | -6%
COC1=C[C@H](C(=O)N[C@H]2CCCC[C@H]2NC(C)=O)[C@@]2(C)Cc3ccccc3[C@@H]2CC1=O | -12%[14.2 µM] | x | x | x | x
O=C(NCc1ccc(OC(F)(F)F)cc1)c1cc(-c2ccccc2)nn1CC1CC(c2cccnc2)=NO1 (configuration not stated) | x | u | -67* | x | -10%
Cc1ccc2c(c1)[C@H]1[C@H](CO2)[C@H](c2ccccc2)[C@]2(C)C(=O)Nc3ccc(F)cc3C(=O)N12 | x | u | -29 | x | u
CC(=O)Nc1cc2c(cc1[N+](=O)[O-])-c1ccccc1C2=NO | -17% | 4% | 11 | 4% | 8%
NC(=O)C1(Nc2ccccc2)CCCC1 | 7% | 7% | -12 | 9% | -11%
O=C(COC(=O)c1cc(-c2cccs2)nc2ccccc12)c1ccc(Br)cc1 | 5%[46.1 µM] | x | 7 | 29%[46.1 µM] | 31%
COCCOC(=O)c1[nH]c2c(c1C)C(=O)CC(c1ccc(N(C)C)cc1)C2 (configuration not stated) | -18%[46.1 µM] | 13µM* | 31 | u | -21%
CCc1c(C)nc2ncnn2c1NCc1cccs1 | u | -22% | -69* | -27% | x
Cc1ccc(/C=C/c2ccc3cccc(O)c3n2)s1 | u | u | 114 | u | 21%
CC1CC(=O)Nc2ccccc2N1C(=O)CSc1nnnn1C (configuration not stated) | 4% | 9% | 8 | 14% | -2%
Cc1ccc(NCC(=O)Nc2cccc(S(=O)(=O)N(C)C)c2)cc1S(=O)(=O)N1CCCCCC1 | u | 10µM* | -81* | u | u
O=[N+]([O-])c1c(Nc2ccccc2O)cc(Cl)c2nonc12 | u | 11µM* | -97* | u | 10µM*
CNc1ncnc2c1ncn2[C@H]1CN(C2CCCC2)C[C@@H](CO)O1 | x | x | -4 | x | -4%
COc1ccc(CNC(=O)C2CCC(CNS(=O)(=O)c3cccs3)CC2)cc1 (configuration not stated) | u | -25% | -6 | -25% | -27%
SMILES | Marburg entry inh | HCV inhibitor | HCMV antiviral | LASV entry inh | FMDV inh
O=C(Nc1ccc([N+](=O)[O-])cc1)c1cncc(Br)c1 | x | -8% | -85* | x | 8%
CCc1ccc(NC(=O)CSc2ccc(-c3sc(C)nc3C)nn2)cc1 | x | 11µM* | -39 | x | -21%
NC(N)=NCc1cccc(I)c1 | u | 7.1µM* | -66* | u | u
Fc1ccc2[nH]c3c(N4CCN(c5ccccc5)CC4)ncnc3c2c1 | u | 7.9µM* | -97* | u | u
Oc1ccccc1N=N/C(=N/Nc1ccccc1O)c1ccccc1 | x | 4%[8.37 µM] | 30 | x | 4%
Cc1ccc(S(=O)(=O)NCC(=O)N(c2ccccc2)C(C(=O)NCc2ccccc2)c2ccco2)cc1 (configuration not stated) | 20µM* | 3% | -86* | u | 0%
